Laboratory results as given in PubChem BioAssay AID817 (Emory University Molecular Libraries Screening Center, 2007).
In all, about 140,000 compounds went through this assay and about 300 (0.21%) were called active.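 Rule for the calls: active = z-score above 3 at both the 24 hr and the 30 hr optical density reads; inactive = the rest, inconclusive results apart.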 The full list was thinned out, with actives kept by preference.

Assay: restorers of sdo1-deficient yeast growth – S. cerevisiae, bone marrow failure model, primary screen (AID 817);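 note: z-score against mean and SD of all compound wells on the same plate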
Conditions: S. cerevisiae sdo1-depleted JHY4D growth rescue, at 10 µM, stronger effect = higher value, pdr5 snq2 efflux-pump mutant strain
[1] = OD600, measured here: growth rescue at 24 h

Structure (SMILES): C=CCN1C(=O)C(Cc2ccc(OCC)cc2)SC1=Nc1ccc(C(=O)O)cc1 (stereo not drawn)
- z-score (OD600 30 h): -0.13 (inactive)
- z-score [1]: -0.75

Structure (SMILES): Cc1ccc(S(=O)(=O)C2C(=O)NC3(C)CC2c2ccccc2O3)cc1 (stereo not drawn)
- z-score (OD600 30 h): 0.78 (inactive)
- z-score [1]: 0.14

Structure (SMILES): Cc1ccc(C(C)C)cc1OCCN1CCCC1
- z-score (OD600 30 h): -1.51 (inactive)
- z-score [1]: -0.59

Structure (SMILES): CCn1c(SCC(=O)N/N=C/C=C/c2ccccc2[N+](=O)[O-])nnc1-c1ccccc1
- z-score (OD600 30 h): 0.43 (inactive)
- z-score [1]: -0.06

Structure (SMILES): Cc1cc(Cl)ccc1OCCCC(=O)NCc1ccncc1
- z-score (OD600 30 h): -0.45 (inactive)
- z-score [1]: -0.98

Structure (SMILES): COc1ccc(C(=O)CSc2nnc(NC(=O)C3CC(=O)N(c4cccc(OC)c4)C3)s2)cc1 (stereo not drawn)
- z-score (OD600 30 h): -0.16 (inactive)
- z-score [1]: 0.63

Structure (SMILES): Cc1c(C(=O)NCCN2C(=O)S/C(=C\c3cccs3)C2=O)cccc1[N+](=O)[O-]
- z-score (OD600 30 h): -0.51 (inactive)
- z-score [1]: -0.6

Structure (SMILES): CC(C)=C(NC(=O)c1ccccc1)C(=O)N/N=C(\C)c1ccccc1O
- z-score (OD600 30 h): 1.49 (inactive)
- z-score [1]: 2.26

Structure (SMILES): CCOC(=O)N1CCN(CC(=O)c2c(C)[nH]c3ccccc23)CC1
- z-score (OD600 30 h): -0.21 (inactive)
- z-score [1]: -1.53

Structure (SMILES): CC(NC(=O)COC(=O)C1CCN(S(=O)(=O)c2ccccc2C(F)(F)F)CC1)c1ccccc1 (stereo not drawn)
- z-score (OD600 30 h): 1.2 (inactive)
- z-score [1]: 1.46

Structure (SMILES): COc1ccc(OC(C)C(=O)NCCc2nc3ccccc3[nH]2)cc1 (stereo not drawn)
- z-score (OD600 30 h): 0.82 (inactive)
- z-score [1]: -0.04

Structure (SMILES): CCOC(=O)C(C)Sc1nnc(CSc2nc3nc(C)cc(C)n3n2)o1 (stereo not drawn)
- z-score (OD600 30 h): 0.4 (inactive)
- z-score [1]: 0.13

Structure (SMILES): CCCC1OC23CCCCC2C(C#N)(C#N)C1(C#N)C(=N)O3 (stereo not drawn)
- z-score (OD600 30 h): 0.28 (inactive)
- z-score [1]: 0.9

Structure (SMILES): C[C@@H]1NC(=O)c2cc([N+](=O)[O-])cc(F)c2NCCC[C@@H](C(N)=O)NC(=O)[C@H](CC(N)=O)NC1=O
- z-score (OD600 30 h): 0.86 (inactive)
- z-score [1]: 0.49

Structure (SMILES): O=c1c2sccc2nc(SCc2cc(=O)n3ccccc3n2)n1-c1ccc(Br)cc1
- z-score (OD600 30 h): -0.28 (inactive)
- z-score [1]: 0.04

Structure (SMILES): C=CCc1ccccc1OCC(=O)N/N=C/c1ccccc1OCC
- z-score (OD600 30 h): 0.63 (inactive)
- z-score [1]: 0.43

Structure (SMILES): CCC(C)C(=O)Nc1cc([N+](=O)[O-])ccc1Cl (stereo not drawn)
- z-score (OD600 30 h): 0.25 (inactive)
- z-score [1]: -0.26

Structure (SMILES): CCCc1cc(=O)[nH]c(SCC(=O)N2CCN(S(=O)(=O)c3ccc(C)cc3C)CC2)n1
- z-score (OD600 30 h): 0.64 (inactive)
- z-score [1]: 0.59

Structure (SMILES): Cc1ccn(-c2cccc(-n3ccc(C)n3)n2)n1
- z-score (OD600 30 h): -0.06 (inactive)
- z-score [1]: -0.3

Structure (SMILES): Cc1cc(-c2csc(N)n2)c(C)n1-c1ccccc1
- z-score (OD600 30 h): 0.37 (inactive)
- z-score [1]: 0.28

Structure (SMILES): Cc1cc(C(=O)NNC(=S)NC(C)c2ccccc2)cs1 (stereo not drawn)
- z-score (OD600 30 h): 0.17 (inactive)
- z-score [1]: -0.18

Structure (SMILES): COc1ccc(-c2csc(NC(=O)COC(=O)c3ccc(Br)o3)n2)cc1
- z-score (OD600 30 h): 1.63 (inactive)
- z-score [1]: 1.52

Structure (SMILES): Cc1c(C(=O)NCCCc2ccccc2)cccc1[N+](=O)[O-]
- z-score (OD600 30 h): -0.72 (inactive)
- z-score [1]: -1.83

Structure (SMILES): CCOC(=O)CNC(=O)/C=C/c1c(Cl)cccc1Cl
- z-score (OD600 30 h): -0.54 (inactive)
- z-score [1]: -0.72

Structure (SMILES): Cc1[nH]c2ccccc2c1C(=O)CSCC(=O)O
- z-score (OD600 30 h): 10.5 (active)
- z-score [1]: 8.73

Structure (SMILES): Cc1ccc(S(=O)(=O)N2CCC(C(=O)N[C@@H](C)C(=O)NCc3ccco3)CC2)cc1
- z-score (OD600 30 h): 1.22 (inactive)
- z-score [1]: 0.16

Structure (SMILES): O=C(N/N=C\c1ccc(Br)cc1)c1ccc(Cn2cccn2)o1
- z-score (OD600 30 h): 0.87 (inactive)
- z-score [1]: -0.05

Structure (SMILES): COc1ccc2c(CN3CCN(S(=O)(=O)c4cccs4)CC3)cc(=O)oc2c1
- z-score (OD600 30 h): -1.29 (inactive)
- z-score [1]: -1.27

Structure (SMILES): C=CCN(c1ccc(C(=O)Nc2cc(C)cc(C)c2)cc1)S(C)(=O)=O
- z-score (OD600 30 h): -0.5 (inactive)
- z-score [1]: -0.78

Structure (SMILES): COc1ccc(CC(=O)Nc2cc(S(=O)(=O)N3CCCCC3)ccc2N2CCN(C)CC2)cc1
- z-score (OD600 30 h): 0.01 (inactive)
- z-score [1]: -0.4

Structure (SMILES): O=C(Nc1ccccc1Cl)c1ccccc1S(=O)(=O)c1ccccc1[N+](=O)[O-]
- z-score (OD600 30 h): 0.14 (inactive)
- z-score [1]: 0.15

Structure (SMILES): Cc1ccc(-c2nnc(SCC(=O)N/N=C/c3cccs3)n2-c2ccc(C)cc2)cc1
- z-score (OD600 30 h): 0.44 (inactive)
- z-score [1]: 0.52

Structure (SMILES): CC(=O)COc1ccc2c(-c3ccccc3)cc(=O)oc2c1
- z-score (OD600 30 h): -0.11 (inactive)
- z-score [1]: -0.39

Structure (SMILES): CCN(CC)S(=O)(=O)c1cc([N+](=O)[O-])ccc1N=Nc1c(O)n(C)c2ccccc12
- z-score (OD600 30 h): -0.62 (inactive)
- z-score [1]: 0.64

Structure (SMILES): Clc1cccc(CN2COc3c(cc(Cl)c4cccnc34)C2)c1
- z-score (OD600 30 h): -1.42 (inactive)
- z-score [1]: 1.02

Structure (SMILES): CC(C)CC(CO)N1CCN(C(=O)c2ccc(Cl)cc2Cl)CCC1=O (stereo not drawn)
- z-score (OD600 30 h): 0.36 (inactive)
- z-score [1]: -0.56

Structure (SMILES): Cc1cc(OCCN2CCCC2)cc(C(C)C)c1
- z-score (OD600 30 h): -1.32 (inactive)
- z-score [1]: -1.82

Structure (SMILES): COc1ccc(NC(=S)NC2CCS(=O)(=O)C2)cc1 (stereo not drawn)
- z-score (OD600 30 h): -0.13 (inactive)
- z-score [1]: -0.11

Structure (SMILES): COc1cc(OC)c(-n2cc(-c3ccc(Cl)cc3)[nH]c2=O)cc1Cl
- z-score (OD600 30 h): 0.21 (inactive)
- z-score [1]: 1.29

Structure (SMILES): Cc1ccccc1C1=NC(C(F)(F)F)(C(F)(F)F)c2c(n(-c3ccc(F)cc3)c(=O)[nH]c2=O)N1
- z-score (OD600 30 h): 0.91 (inactive)
- z-score [1]: 1.23

Structure (SMILES): CC(=O)NS(=O)(=O)c1ccc(NC(=O)C2C3C=CC(C3)C2C(=O)O)cc1 (stereo not drawn)
- z-score (OD600 30 h): -0.71 (inactive)
- z-score [1]: -0.47

Structure (SMILES): COc1ccccc1N1CCN(C(=O)C(=O)N/N=C/c2ccccc2F)CC1
- z-score (OD600 30 h): 1.25 (inactive)
- z-score [1]: 0.28

Structure (SMILES): CC(=O)Nc1ccc(SCC(=O)Nc2ccccc2Oc2ccccc2)cc1
- z-score (OD600 30 h): -0.06 (inactive)
- z-score [1]: -0.09

Structure (SMILES): N#C/C(=C\C1=C(N2CCOCC2)C(=C\c2ccccc2)/CC1)C(=O)Nc1ccccc1F
- z-score (OD600 30 h): 0.41 (inactive)
- z-score [1]: 2.72

Structure (SMILES): CC(Oc1ccccc1F)C(=O)NN (stereo not drawn)
- z-score (OD600 30 h): -0.12 (inactive)
- z-score [1]: -0.98

Structure (SMILES): COC(=O)c1onc(-c2c(OC)cc(OC)cc2OC)c1C(=O)OC
- z-score (OD600 30 h): 0.49 (inactive)
- z-score [1]: 0.26

Structure (SMILES): COc1ccc(C(=O)NNS(=O)(=O)c2ccc(C)cc2)cc1
- z-score (OD600 30 h): -0.36 (inactive)
- z-score [1]: -1.37

Structure (SMILES): CCOc1ccc(S(=O)(=O)N/N=C(\C)c2ccc(Cl)c(Cl)c2Cl)cc1
- z-score (OD600 30 h): 1.17 (inactive)
- z-score [1]: 1.85

Structure (SMILES): O=[N+]([O-])c1cccc(C2=NCCS2)c1
- z-score (OD600 30 h): 0.63 (inactive)
- z-score [1]: 0.08
